The results in this text go back to ChEMBL document CHEMBL1961873, “Compounds: GSK PKIS; Assays: Nanosyn kinase panel” (2012).

Assay [1] concerns the target Protein kinase C gamma type (Homo sapiens) (UniProt P05129). Particulars: at 1 µM.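 Note: each value is an averaged percent inhibition of the enzyme.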
For assay [2], the target named is T1, Protein kinase C iota type (Homo sapiens) (UniProt P41743).
T1 sequence (whole entry): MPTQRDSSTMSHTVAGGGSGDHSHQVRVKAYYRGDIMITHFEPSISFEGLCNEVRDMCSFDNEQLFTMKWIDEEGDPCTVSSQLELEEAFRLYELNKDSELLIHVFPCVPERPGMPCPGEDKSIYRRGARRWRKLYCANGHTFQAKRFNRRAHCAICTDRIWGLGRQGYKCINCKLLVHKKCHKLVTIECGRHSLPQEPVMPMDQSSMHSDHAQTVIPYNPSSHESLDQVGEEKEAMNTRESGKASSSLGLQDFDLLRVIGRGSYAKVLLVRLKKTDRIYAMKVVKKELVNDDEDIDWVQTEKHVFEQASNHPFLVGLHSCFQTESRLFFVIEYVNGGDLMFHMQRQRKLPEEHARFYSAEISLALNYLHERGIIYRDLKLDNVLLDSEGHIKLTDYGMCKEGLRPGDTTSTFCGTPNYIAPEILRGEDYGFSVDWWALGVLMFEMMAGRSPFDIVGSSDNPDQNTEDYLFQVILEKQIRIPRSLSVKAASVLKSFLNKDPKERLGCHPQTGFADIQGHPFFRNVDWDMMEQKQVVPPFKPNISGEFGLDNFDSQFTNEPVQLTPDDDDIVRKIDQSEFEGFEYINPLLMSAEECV
Particulars: at 0.1 µM.

In assay [3] the target is T1, Protein kinase C iota type (Homo sapiens). Particulars: at 1 µM.
Assay [4] addresses Protein kinase C theta type (Homo sapiens) (UniProt Q04759). Particulars: at 0.1 µM.
For assay [5] the target is unchanged. To be noted: at 1 µM.
Assay [6] deals with Protein kinase C beta type (Homo sapiens) (UniProt P05771). To be noted: at 0.1 µM.
Chain of Protein kinase C beta type (Homo sapiens) (P05771 2-671 limits assumed): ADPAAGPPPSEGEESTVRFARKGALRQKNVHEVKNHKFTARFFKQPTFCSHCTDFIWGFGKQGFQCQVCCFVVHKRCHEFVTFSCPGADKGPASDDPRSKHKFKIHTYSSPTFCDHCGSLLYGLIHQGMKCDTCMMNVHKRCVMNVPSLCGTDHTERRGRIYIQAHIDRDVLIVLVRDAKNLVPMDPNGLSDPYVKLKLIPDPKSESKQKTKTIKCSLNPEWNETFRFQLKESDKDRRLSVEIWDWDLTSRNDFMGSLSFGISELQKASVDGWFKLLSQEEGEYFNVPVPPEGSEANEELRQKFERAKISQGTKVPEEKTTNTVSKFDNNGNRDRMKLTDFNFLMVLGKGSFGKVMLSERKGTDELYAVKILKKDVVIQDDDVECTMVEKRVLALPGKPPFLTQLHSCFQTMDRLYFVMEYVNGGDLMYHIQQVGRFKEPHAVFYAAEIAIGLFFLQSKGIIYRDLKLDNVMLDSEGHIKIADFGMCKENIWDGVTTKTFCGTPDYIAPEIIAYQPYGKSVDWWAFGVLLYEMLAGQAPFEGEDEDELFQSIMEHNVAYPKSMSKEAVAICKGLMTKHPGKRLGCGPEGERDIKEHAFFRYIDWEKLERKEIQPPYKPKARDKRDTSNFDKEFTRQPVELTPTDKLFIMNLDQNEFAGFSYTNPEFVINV
For assay [7] the target is unchanged. Particulars: at 1 µM.
Assay [8] concerns the target T2, Serine/threonine-protein kinase D1 (Homo sapiens) (UniProt Q15139).
T2 sequence (whole entry): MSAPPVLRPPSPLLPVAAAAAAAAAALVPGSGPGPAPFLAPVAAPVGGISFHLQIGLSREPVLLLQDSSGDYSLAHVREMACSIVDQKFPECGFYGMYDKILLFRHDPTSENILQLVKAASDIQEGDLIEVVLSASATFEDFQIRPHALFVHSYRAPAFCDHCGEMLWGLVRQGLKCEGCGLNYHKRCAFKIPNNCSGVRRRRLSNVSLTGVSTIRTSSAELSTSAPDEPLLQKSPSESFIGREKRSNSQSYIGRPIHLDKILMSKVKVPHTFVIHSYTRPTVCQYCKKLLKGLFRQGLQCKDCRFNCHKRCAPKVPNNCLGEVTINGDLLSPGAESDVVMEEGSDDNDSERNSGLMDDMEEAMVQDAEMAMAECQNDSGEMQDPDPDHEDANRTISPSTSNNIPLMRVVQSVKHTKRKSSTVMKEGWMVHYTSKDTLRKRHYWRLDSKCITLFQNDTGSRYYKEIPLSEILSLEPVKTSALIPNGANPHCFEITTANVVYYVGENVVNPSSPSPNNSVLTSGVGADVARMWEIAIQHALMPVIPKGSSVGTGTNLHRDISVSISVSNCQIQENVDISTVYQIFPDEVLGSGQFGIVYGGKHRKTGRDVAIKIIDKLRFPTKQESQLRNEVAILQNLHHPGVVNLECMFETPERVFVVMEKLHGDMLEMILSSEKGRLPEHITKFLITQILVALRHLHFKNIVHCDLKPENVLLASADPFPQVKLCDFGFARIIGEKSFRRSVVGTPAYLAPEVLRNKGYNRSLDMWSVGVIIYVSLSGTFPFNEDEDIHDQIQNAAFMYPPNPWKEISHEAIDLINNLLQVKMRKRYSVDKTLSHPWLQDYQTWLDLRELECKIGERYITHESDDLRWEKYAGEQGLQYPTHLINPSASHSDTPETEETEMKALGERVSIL
To be noted: at 0.1 µM.

The target of assay [9] is T2, Serine/threonine-protein kinase D1 (Homo sapiens). To be noted: at 1 µM.
Assay [10] concerns the target T3, Serine/threonine-protein kinase D2 (Homo sapiens) (UniProt Q9BZL6).
T3 sequence (whole entry): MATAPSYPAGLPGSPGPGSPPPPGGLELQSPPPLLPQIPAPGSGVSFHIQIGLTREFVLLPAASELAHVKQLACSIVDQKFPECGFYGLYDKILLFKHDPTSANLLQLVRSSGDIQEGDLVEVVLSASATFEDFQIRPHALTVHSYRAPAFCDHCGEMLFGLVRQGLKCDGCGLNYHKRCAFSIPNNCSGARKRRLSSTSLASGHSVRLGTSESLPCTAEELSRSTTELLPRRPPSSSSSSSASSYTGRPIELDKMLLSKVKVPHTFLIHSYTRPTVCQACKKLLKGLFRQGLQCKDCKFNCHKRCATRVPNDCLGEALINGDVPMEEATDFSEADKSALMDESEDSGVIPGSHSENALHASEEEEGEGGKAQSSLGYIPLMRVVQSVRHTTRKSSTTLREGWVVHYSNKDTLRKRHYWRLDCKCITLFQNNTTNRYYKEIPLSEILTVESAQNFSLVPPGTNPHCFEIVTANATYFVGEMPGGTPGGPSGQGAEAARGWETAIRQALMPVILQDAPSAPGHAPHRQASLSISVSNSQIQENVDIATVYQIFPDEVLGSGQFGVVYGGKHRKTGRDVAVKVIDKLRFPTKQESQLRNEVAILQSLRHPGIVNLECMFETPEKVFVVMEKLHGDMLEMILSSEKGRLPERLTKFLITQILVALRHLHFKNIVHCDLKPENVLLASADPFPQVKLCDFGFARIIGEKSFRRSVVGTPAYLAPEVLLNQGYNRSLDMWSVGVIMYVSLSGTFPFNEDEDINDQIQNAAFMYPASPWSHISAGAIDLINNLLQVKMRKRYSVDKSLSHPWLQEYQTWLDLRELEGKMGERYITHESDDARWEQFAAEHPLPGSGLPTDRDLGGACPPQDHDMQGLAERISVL
To be noted: at 0.1 µM.

The target of assay [11] is T3, Serine/threonine-protein kinase D2 (Homo sapiens). To be noted: at 1 µM.
In assay [12] the target is T4, Serine/threonine-protein kinase D3 (Homo sapiens) (UniProt O94806).
T4 sequence (whole entry): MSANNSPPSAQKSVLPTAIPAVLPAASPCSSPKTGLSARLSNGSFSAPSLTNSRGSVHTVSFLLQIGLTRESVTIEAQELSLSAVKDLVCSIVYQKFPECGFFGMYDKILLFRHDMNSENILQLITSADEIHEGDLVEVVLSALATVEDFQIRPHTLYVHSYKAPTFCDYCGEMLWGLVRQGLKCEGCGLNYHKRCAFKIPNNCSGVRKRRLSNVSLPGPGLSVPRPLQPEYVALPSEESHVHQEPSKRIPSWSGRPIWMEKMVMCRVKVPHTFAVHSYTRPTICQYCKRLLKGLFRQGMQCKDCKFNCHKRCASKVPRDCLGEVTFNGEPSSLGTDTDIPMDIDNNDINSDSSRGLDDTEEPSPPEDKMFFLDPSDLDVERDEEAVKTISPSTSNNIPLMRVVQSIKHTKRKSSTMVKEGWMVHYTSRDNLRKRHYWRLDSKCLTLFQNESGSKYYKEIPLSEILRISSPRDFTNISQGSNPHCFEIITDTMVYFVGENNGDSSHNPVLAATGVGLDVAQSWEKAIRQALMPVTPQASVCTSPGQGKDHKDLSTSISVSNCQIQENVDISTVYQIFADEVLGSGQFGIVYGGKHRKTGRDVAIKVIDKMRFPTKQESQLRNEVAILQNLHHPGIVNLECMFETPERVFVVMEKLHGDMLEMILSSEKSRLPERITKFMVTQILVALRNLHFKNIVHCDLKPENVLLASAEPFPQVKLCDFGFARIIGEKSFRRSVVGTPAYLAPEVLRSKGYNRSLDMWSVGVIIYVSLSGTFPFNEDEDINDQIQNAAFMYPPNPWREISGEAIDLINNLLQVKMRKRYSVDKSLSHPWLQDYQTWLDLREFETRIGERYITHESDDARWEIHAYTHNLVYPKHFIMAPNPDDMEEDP
Particulars: at 0.1 µM.

Assay [13] deals with T4, Serine/threonine-protein kinase D3 (Homo sapiens). Particulars: at 1 µM.
In assay [14] the target is T5, cGMP-dependent protein kinase 1 (Homo sapiens) (UniProt Q13976).
T5 sequence (whole entry): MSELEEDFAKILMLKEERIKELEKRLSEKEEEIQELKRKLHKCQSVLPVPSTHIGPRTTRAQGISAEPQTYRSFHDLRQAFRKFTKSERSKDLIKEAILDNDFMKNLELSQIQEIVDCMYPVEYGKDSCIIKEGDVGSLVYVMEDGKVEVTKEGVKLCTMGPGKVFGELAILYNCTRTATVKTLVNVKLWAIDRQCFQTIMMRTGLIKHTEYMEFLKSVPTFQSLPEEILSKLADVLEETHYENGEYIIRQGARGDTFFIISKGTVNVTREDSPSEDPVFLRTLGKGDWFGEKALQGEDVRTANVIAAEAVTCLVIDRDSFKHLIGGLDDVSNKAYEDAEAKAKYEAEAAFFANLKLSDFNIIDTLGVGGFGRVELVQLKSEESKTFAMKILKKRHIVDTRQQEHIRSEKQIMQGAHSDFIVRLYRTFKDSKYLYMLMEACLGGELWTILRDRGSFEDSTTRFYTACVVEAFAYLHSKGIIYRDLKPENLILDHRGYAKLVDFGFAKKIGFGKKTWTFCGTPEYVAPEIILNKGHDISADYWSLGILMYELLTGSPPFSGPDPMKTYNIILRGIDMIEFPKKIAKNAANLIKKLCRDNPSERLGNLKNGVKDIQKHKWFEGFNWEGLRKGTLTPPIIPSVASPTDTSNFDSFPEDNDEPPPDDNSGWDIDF
To be noted: at 0.1 µM.

The target of assay [15] is T5, cGMP-dependent protein kinase 1 (Homo sapiens). To be noted: at 1 µM.
In assay [16] the target is T6, cGMP-dependent protein kinase 2 (Homo sapiens) (UniProt Q13237).
T6 sequence (whole entry): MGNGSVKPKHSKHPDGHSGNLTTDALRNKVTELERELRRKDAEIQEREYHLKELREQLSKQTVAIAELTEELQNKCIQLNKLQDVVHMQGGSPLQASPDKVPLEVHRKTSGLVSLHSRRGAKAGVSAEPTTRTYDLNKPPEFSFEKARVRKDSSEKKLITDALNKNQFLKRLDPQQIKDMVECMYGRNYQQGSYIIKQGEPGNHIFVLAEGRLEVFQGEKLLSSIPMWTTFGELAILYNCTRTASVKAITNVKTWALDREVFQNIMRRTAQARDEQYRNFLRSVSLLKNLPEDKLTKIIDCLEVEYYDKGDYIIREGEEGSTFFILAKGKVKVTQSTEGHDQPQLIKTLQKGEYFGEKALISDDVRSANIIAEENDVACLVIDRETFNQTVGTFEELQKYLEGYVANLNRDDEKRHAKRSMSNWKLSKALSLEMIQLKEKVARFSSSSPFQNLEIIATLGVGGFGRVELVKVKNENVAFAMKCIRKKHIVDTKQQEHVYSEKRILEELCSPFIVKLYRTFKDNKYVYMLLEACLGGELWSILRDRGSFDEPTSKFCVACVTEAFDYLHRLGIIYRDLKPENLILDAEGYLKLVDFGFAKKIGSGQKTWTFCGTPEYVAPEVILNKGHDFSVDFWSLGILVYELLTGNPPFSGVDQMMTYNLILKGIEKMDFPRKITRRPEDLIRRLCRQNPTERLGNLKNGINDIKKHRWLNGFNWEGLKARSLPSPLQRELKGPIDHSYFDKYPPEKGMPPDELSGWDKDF
To be noted: at 0.1 µM.

Assay [17] has as its target T6, cGMP-dependent protein kinase 2 (Homo sapiens). Particulars: at 1 µM.
Assay [18] concerns the target T7, cAMP-dependent protein kinase catalytic subunit PRKX (Homo sapiens) (UniProt P51817).
T7 sequence (whole entry): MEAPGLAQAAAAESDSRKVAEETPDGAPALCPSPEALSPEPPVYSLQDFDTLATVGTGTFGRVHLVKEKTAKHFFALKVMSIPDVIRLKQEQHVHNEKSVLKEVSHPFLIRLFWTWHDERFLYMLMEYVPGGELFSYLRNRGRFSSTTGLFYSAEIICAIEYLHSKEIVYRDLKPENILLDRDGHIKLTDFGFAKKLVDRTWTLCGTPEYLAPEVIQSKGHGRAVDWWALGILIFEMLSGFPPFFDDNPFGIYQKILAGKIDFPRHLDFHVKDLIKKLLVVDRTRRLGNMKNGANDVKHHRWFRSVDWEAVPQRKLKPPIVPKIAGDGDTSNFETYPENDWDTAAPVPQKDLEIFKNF
To be noted: at 0.1 µM.

The target of assay [19] is T7, cAMP-dependent protein kinase catalytic subunit PRKX (Homo sapiens). Particulars: at 1 µM.
Assay [20] concerns the target Rho-associated protein kinase 1 (Homo sapiens) (UniProt Q13464). Particulars: at 0.1 µM.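 Note: values are mean percent inhibition of ROCK1.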

Chain of Protein kinase C theta type (Homo sapiens) (Q04759 whole entry, looked up): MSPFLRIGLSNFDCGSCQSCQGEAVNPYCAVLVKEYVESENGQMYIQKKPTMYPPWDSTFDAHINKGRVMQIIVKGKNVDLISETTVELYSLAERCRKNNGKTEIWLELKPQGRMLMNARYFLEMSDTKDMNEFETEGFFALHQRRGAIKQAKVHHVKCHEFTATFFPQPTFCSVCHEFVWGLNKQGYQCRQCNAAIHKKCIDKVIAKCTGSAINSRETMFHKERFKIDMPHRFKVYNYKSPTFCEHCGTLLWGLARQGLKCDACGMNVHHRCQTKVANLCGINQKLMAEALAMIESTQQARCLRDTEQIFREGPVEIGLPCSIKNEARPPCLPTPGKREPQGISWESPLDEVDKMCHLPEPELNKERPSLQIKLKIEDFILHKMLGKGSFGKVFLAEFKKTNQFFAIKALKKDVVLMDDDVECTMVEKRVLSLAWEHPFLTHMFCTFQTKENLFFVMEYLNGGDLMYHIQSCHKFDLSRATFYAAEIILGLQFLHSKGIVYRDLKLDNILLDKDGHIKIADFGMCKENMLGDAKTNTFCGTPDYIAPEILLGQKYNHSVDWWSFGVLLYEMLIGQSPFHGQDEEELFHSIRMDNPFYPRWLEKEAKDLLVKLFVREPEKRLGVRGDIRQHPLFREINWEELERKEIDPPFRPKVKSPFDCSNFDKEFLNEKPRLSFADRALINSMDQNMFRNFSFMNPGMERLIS
Chain of Rho-associated protein kinase 1 (Homo sapiens) (Q13464 2-1354 limits assumed): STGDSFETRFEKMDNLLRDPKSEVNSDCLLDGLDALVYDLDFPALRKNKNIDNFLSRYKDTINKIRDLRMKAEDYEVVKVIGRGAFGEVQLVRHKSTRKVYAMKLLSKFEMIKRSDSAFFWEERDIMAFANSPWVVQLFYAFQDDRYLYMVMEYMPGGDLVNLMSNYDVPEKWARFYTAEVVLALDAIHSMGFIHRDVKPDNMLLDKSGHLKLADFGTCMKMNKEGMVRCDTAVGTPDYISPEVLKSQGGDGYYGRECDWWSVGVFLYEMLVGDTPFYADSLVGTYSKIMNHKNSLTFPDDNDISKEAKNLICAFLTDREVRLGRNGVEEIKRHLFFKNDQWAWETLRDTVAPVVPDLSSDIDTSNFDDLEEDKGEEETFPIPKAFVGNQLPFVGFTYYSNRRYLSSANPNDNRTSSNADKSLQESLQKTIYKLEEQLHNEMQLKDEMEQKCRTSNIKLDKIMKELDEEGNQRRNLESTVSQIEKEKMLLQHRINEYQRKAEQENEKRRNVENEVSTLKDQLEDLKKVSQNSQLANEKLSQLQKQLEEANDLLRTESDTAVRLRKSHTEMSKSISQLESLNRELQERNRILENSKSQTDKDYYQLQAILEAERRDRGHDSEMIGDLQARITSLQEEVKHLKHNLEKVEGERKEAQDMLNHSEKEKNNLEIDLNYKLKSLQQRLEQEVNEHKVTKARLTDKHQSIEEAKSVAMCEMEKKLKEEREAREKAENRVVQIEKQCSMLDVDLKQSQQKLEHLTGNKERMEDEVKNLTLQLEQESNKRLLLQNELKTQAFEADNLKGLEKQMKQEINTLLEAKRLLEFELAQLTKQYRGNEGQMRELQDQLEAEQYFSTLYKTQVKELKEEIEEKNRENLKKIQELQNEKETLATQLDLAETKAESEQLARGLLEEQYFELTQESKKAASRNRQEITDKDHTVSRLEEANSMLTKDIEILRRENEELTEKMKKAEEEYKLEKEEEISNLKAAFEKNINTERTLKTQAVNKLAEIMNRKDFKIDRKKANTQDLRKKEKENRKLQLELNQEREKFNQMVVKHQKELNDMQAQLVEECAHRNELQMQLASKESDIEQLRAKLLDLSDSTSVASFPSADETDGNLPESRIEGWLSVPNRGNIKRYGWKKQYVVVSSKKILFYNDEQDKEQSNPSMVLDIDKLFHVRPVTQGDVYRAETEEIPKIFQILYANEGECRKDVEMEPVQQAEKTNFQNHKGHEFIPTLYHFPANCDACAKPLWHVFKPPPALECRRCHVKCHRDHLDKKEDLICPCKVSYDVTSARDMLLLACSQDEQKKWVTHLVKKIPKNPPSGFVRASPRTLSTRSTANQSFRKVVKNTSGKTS

Regarding `COc1ccc(CNC(=O)c2ccc(-c3cc(-c4nnc(C)o4)ccc3C)cc2)cc1`, the inhibition (as a rule, the change of the read-out against control, counted positive when it falls) in [1] amounted to 2.05%; in assay [2] it was 2.77%; in [3], 0.76%; in assay [4], 2.86%; in assay [5] it was 5.52%; in assay [6] it was 2.73%. In addition, the inhibition is 3.61% in [7]; 2.89% in [8]; -0.42% in assay [9]; 0.8% in [10]; 1.08% in assay [11]; 0.4% in assay [12]. In addition, the inhibition in assay [13] was 0.26%; in assay [14], 3.61%; in assay [15] it was 3.68%; in assay [16] it was 2.93%; in [17] it was 4.96%; in [18], 3.88%. Moreover, the inhibition in assay [19] is 6.21%; in assay [20], 2.49%.
Regarding `COC(=O)Nc1nc2ccc(S(=O)(=O)c3ccc(NC(=O)Nc4cc(C(F)(F)F)ccc4F)cc3)cc2[nH]1`, the inhibition in assay [1] is 1.8%; in [2], 0.65%; in [3], 1.49%; in [4], 0.7%; in assay [5], -0.17%; in assay [6], 0.33%. The inhibition was 0.07% in assay [7]; 2.33% in [8]; 5.18% in [9]; 2.66% in [10]; 5.37% in assay [11]; 3.18% in assay [12]. The inhibition in assay [13] came to 5.1%; in [14], 2.21%; in assay [15] it was 3.86%; in assay [16] it was 2.34%; in assay [17], 2.48%; in assay [18] it was 0.54%. Further, the inhibition in [19] is -0.36%; in assay [20], 0.44%.
